# Data as given in PubChem BioAssay (NCI).
# About 79,000 compounds went through this panel and 15% of them were active in at least one assay; those are over-represented in the sample as a whole. Unmarked numbers belong to inactive results. Calls of active or inactive are those of the source. Cut-off read from the data, not from the text of the source: active = growth inhibition above about 70%; inactive = the rest.
# How the values were obtained:
# [1] = NCI Yeast Anticancer Drug Screen. Data for the rad52 strain (AID 147);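 note: 0% = growth of vehicle-treated control cultures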; settings: S. cerevisiae rad52 mutant growth inhibition, stronger effect = higher value
# How it was run: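 Measured: yeast growth inhibition. System: strain with a defined DNA damage repair alteration. Reference: vehicle-treated control cultures.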
# [2] = NCI Yeast Anticancer Drug Screen. Data for the wt1 strain (AID 149);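 note: 0% = growth of vehicle-treated wt1 cultures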; settings: S. cerevisiae wt1 strain (SPY 50644) growth inhibition, stronger effect = higher value
# How it was run: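 Using yeast strain wt1, compound-induced growth inhibition was determined against vehicle-treated cultures.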
# [3] = NCI Yeast Anticancer Drug Screen. Data for the rad50EPP+ strain (AID 151);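 note: 0% = growth of vehicle-treated control cultures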; settings: S. cerevisiae rad50 mutant strain, stronger effect = higher value
# How it was run: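 One strain with a rad50 alteration (rad50EPP+) was compound-treated, its growth then compared to that of vehicle controls.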
# [4] = NCI Yeast Anticancer Drug Screen. Data for the mgt1 strain (AID 153); settings: S. cerevisiae mgt1 mutant growth inhibition, stronger effect = higher value
# How it was run: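 After exposure of the mgt1 yeast mutant to compound, growth was measured and reported as inhibition compared with vehicle controls.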
# [5] = NCI Yeast Anticancer Drug Screen. Data for the rad50 strain (AID 155);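 note: 0% = growth of vehicle-only cultures of the same strain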; settings: S. cerevisiae rad50 strain growth inhibition, stronger effect = higher value
# How it was run: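 Relative growth inhibition (compound vs vehicle) was measured in yeast with a defined repair-gene alteration.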
# [6] = NCI Yeast Anticancer Drug Screen. Data for the mec2-1 strain (AID 157); settings: S. cerevisiae mec2-1 strain, stronger effect = higher value
# How it was run: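 Test agents were screened against the mec2-1 yeast strain, with defined DNA repair or cell cycle alteration. Growth was scored as inhibition against vehicle-only controls.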
# [7] = NCI Yeast Anticancer Drug Screen. Data for the rad14 strain (AID 159);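 note: 0% = growth of vehicle-treated control cultures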; settings: S. cerevisiae rad14 strain growth inhibition, stronger effect = higher value
# How it was run: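 Screen for anticancer potential: a yeast strain altered in DNA damage repair is grown with compound, and reduced growth is quantified against vehicle controls.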
# [8] = NCI Yeast Anticancer Drug Screen. Data for the sgs1 mgt1 strain (AID 161);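 note: 0% = growth of cultures given vehicle only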; settings: S. cerevisiae sgs1 mgt1 strain, stronger effect = higher value
# How it was run: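 Read-out: growth inhibition vs vehicle controls. Cells: mutant yeast strain deficient in DNA damage repair.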
# [9] = NCI Yeast Anticancer Drug Screen. Data for the CLN2oe strain (AID 163);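 note: 0% = growth of vehicle-only control cultures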; settings: S. cerevisiae CLN2oe strain, stronger effect = higher value
# How it was run: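 Here, growth inhibition in a cell-cycle-altered yeast strain after compound exposure was quantified against vehicle control growth.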
# [10] = NCI Yeast Anticancer Drug Screen. Data for the cln2 rad14 strain (AID 165);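 note: 0% = growth equal to vehicle treated cultures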; settings: S. cerevisiae cln2 rad14 strain, stronger effect = higher value
# How it was run: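 Growth of compound-exposed yeast (cln2 rad14 genotype) measured and expressed as inhibition relative to vehicle.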
# [11] = NCI Yeast Anticancer Drug Screen. Data for the bub3 strain (AID 167); settings: S. cerevisiae bub3 mutant strain, stronger effect = higher value
# How it was run: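 Screening used yeast with an engineered genetic alteration affecting cell cycle control. Compound-exposed cultures were compared with vehicle cultures, and reduced growth was taken as inhibition.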
# [12] = NCI Yeast Anticancer Drug Screen. Data for the wt2 strain (AID 169);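 note: 0% = growth of vehicle-treated yeast cultures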; settings: S. cerevisiae wt2 strain growth inhibition, stronger effect = higher value
# How it was run: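 Genetically defined yeast strains from a DNA-repair/cell-cycle panel were used. Compound-exposed yeast growth was measured, and the inhibition was calculated relative to vehicle treatment.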
# [13] = NCI Yeast Anticancer Drug Screen. Data for the sgs1 strain (AID 173);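 note: 0% = growth of vehicle-only control cultures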; settings: S. cerevisiae sgs1 mutant, stronger effect = higher value
# How it was run: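 Relative growth inhibition, referenced to vehicle, was determined in a yeast strain with a defined alteration affecting DNA damage repair or cell cycle control after compound exposure.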
# [14] = NCI Yeast Anticancer Drug Screen. Data for the mlh1 rad18 strain (AID 175); settings: S. cerevisiae mlh1 rad18 strain growth inhibition, stronger effect = higher value
# How it was run: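 In this whole-cell yeast screen, a strain with altered DNA damage repair is challenged with compound, and its growth is measured against matched vehicle-treated controls.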
# [15] = NCI Yeast Anticancer Drug Screen. Data for the rad18 strain (AID 177); settings: S. cerevisiae rad18 mutant growth inhibition, stronger effect = higher value
# How it was run: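 Screen uses a yeast strain with a defined lesion in DNA damage repair; compound effect is read as loss of growth compared to untreated vehicle cultures.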
# [16] = at 5.0 µM (retest, dose inferred, filed as 0.5)
# [17] = at 50.0 µM (retest, dose inferred, filed as 5.0)
compound,measurement,setting,value
O=C(OCCN1CCCCCC1)C(c1ccsc1)C1CCCCC1 (stereo not drawn),growth inhibition,[1]; at 1.2 µM,15%
same,growth inhibition,[1]; at 3.7 µM,14%
same,growth inhibition,[1]; at 11.0 µM,50%
same,growth inhibition,[1]; at 33.0 µM,57%
same,growth inhibition,[1]; at 100.0 µM,50%
same,growth inhibition,[2]; at 1.2 µM,-67%
same,growth inhibition,[2]; at 3.7 µM,13%
same,growth inhibition,[2]; at 11.0 µM,16%
same,growth inhibition,[2]; at 33.0 µM,19%
same,growth inhibition,[2]; at 100.0 µM,19%
same,growth inhibition,[3]; at 1.2 µM,-1%
same,growth inhibition,[3]; at 3.7 µM,-1%
same,growth inhibition,[3]; at 11.0 µM,-1%
same,growth inhibition,[3]; at 33.0 µM,0%
same,growth inhibition,[3]; at 100.0 µM,2%
same,growth inhibition,[4]; at 1.2 µM,8%
same,growth inhibition,[4]; at 3.7 µM,21%
same,growth inhibition,[4]; at 11.0 µM,34%
same,growth inhibition,[4]; at 33.0 µM,36%
same,growth inhibition,[4]; at 100.0 µM,37%
same,growth inhibition,[5]; at 1.2 µM,11%
same,growth inhibition,[5]; at 3.7 µM,17%
same,growth inhibition,[5]; [16],13%
same,growth inhibition,[5]; at 11.0 µM,25%
same,growth inhibition,[5]; at 33.0 µM,29%
same,growth inhibition,[5]; [17],39%
same,growth inhibition,[5]; at 50.0 µM,81.9% (active)
same,growth inhibition,[5]; at 100.0 µM,46%
same,growth inhibition,[6]; at 1.2 µM,3%
same,growth inhibition,[6]; at 3.7 µM,10%
same,growth inhibition,[6]; [16],-5%
same,growth inhibition,[6]; at 11.0 µM,17%
same,growth inhibition,[6]; at 33.0 µM,27%
same,growth inhibition,[6]; [17],13%
same,growth inhibition,[6]; at 50.0 µM,33.4%
same,growth inhibition,[6]; at 100.0 µM,32%
same,growth inhibition,[7]; at 1.2 µM,35%
same,growth inhibition,[7]; at 3.7 µM,36%
same,growth inhibition,[7]; at 11.0 µM,40%
same,growth inhibition,[7]; at 33.0 µM,43%
same,growth inhibition,[7]; at 100.0 µM,52%
same,growth inhibition,[8]; [16],4%
same,growth inhibition,[8]; [17],55%
same,growth inhibition,[8]; at 50.0 µM,84% (active)
same,growth inhibition,[9]; at 1.2 µM,10%
same,growth inhibition,[9]; at 3.7 µM,32%
same,growth inhibition,[9]; at 11.0 µM,51%
same,growth inhibition,[9]; at 33.0 µM,57%
same,growth inhibition,[9]; at 100.0 µM,72% (active)
same,growth inhibition,[10]; [16],81% (active)
same,growth inhibition,[10]; [17],49%
same,growth inhibition,[10]; at 50.0 µM,63.5%
same,growth inhibition,[11]; at 1.2 µM,4%
same,growth inhibition,[11]; at 3.7 µM,14%
same,growth inhibition,[11]; [16],61%
same,growth inhibition,[11]; at 11.0 µM,37%
same,growth inhibition,[11]; at 33.0 µM,58%
same,growth inhibition,[11]; [17],88% (active)
same,growth inhibition,[11]; at 50.0 µM,83% (active)
same,growth inhibition,[11]; at 100.0 µM,79% (active)
same,growth inhibition,[12]; at 1.2 µM,6%
same,growth inhibition,[12]; at 3.7 µM,17%
same,growth inhibition,[12]; at 11.0 µM,22%
same,growth inhibition,[12]; at 33.0 µM,39%
same,growth inhibition,[12]; at 100.0 µM,72% (active)
same,growth inhibition,[13]; at 1.2 µM,17%
same,growth inhibition,[13]; at 3.7 µM,29%
same,growth inhibition,[13]; at 11.0 µM,34%
same,growth inhibition,[13]; at 33.0 µM,31%
same,growth inhibition,[13]; at 100.0 µM,40%
same,growth inhibition,[14]; [16],2%
same,growth inhibition,[14]; [17],33%
same,growth inhibition,[14]; at 50.0 µM,79.4% (active)
same,growth inhibition,[15]; at 1.2 µM,7%
same,growth inhibition,[15]; at 3.7 µM,18%
same,growth inhibition,[15]; at 11.0 µM,34%
same,growth inhibition,[15]; at 33.0 µM,34%
same,growth inhibition,[15]; at 100.0 µM,43%
